Source: PubChem BioAssay (NCI)
Where “and” joins values, the source holds several entries; their conditions need not be identical. Equal values may be shown once. About 83,000 compounds went through this panel and 20% of them were active in at least one assay; those are over-represented in the sample as a whole.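 Values shown are percent growth following 48 h exposure of cells in 96-well plates to a single concentration of compound; below 10 was considered active.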 Calls of active or inactive are those of the source.

Experiments:
Assay in all cases: NCI-60 one-dose screen, 48 h (100 = growth as untreated, 0 = no growth, -100 = all killed)
NCI-H23 lung = tested on: NCI-H23 lung
NCI-H226 lung = tested on: NCI-H226 lung
NCI-H322M lung = tested on: NCI-H322M lung
HOP-62 NSCLC = tested on: HOP-62 NSCLC
NCI-H460 lung = tested on: NCI-H460 lung
HOP-92 NSCLC = tested on: HOP-92 NSCLC
NCI-H522 lung = tested on: NCI-H522 lung
A549/ATCC NSCLC = tested on: A549/ATCC NSCLC
786-0 renal = tested on: 786-0 renal
COLO 205 colon = tested on: COLO 205 colon

Measured: growth

CCOC(=O)Nc1ccc2c(c1)/C(=N\NC(N)=S)c1ccccc1-2
inactive: NCI-H23 lung; 10 µM unless noted 44.3% and 62.6% | NCI-H226 lung; 10 µM unless noted 76% and 81.1% | NCI-H322M lung; 10 µM unless noted 83.8% and 94.9% | HOP-62 NSCLC; 10 µM unless noted 74.7% and 77.6% | NCI-H460 lung; 10 µM unless noted 52% and 58.4% | HOP-92 NSCLC; 10 µM unless noted 71.1% | NCI-H522 lung; 10 µM unless noted 76.9% | A549/ATCC NSCLC; 10 µM unless noted 60% and 57.6% | 786-0 renal; 10 µM unless noted 28% and 53.7% | COLO 205 colon; 10 µM unless noted 63.3% and 88.3%

CC1(C)OB(c2ccc(Cn3cc(F)c(=O)[nH]c3=O)cc2)OC1(C)C
inactive: NCI-H23 lung; 10 µM 94.9% | NCI-H23 lung; 50 µM 68.3% | NCI-H226 lung; 10 µM 96.9% | NCI-H226 lung; 50 µM 64% | NCI-H322M lung; 10 µM 102% | NCI-H322M lung; 50 µM 86.4% | HOP-62 NSCLC; 10 µM 104% | HOP-62 NSCLC; 50 µM 63.9% | NCI-H460 lung; 10 µM 106% | NCI-H460 lung; 50 µM 34.2% | HOP-92 NSCLC; 10 µM 98.3% | HOP-92 NSCLC; 50 µM 33.2% | NCI-H522 lung; 10 µM 91% | NCI-H522 lung; 50 µM 10.3% | A549/ATCC NSCLC; 10 µM 98.9% | A549/ATCC NSCLC; 50 µM 75.8% | 786-0 renal; 10 µM 105% | 786-0 renal; 50 µM 81.4% | COLO 205 colon; 10 µM 120% | COLO 205 colon; 50 µM 36.4%

CCCCCCCCCCCCCCCc1ccc(Cl)c(O)c1Cl (tested in a mixture with another compound)
inactive: NCI-H23 lung; 0.25 µM 19.1% | NCI-H23 lung; 10 µM 88.8% | NCI-H226 lung; 10 µM 93.6% | HOP-62 NSCLC; 0.25 µM 19% | HOP-62 NSCLC; 10 µM 97.5% | NCI-H460 lung; 10 µM 104% | HOP-92 NSCLC; 0.25 µM 17.5% | HOP-92 NSCLC; 10 µM 105% | NCI-H522 lung; 0.25 µM 12.1% | NCI-H522 lung; 10 µM 83.1% | A549/ATCC NSCLC; 0.25 µM 38.5% | A549/ATCC NSCLC; 10 µM 71.9% | 786-0 renal; 0.25 µM 15.6% | 786-0 renal; 10 µM 107% | COLO 205 colon; 0.25 µM 49.3% | COLO 205 colon; 10 µM 114%
active: NCI-H226 lung; 0.25 µM 5.35% | NCI-H460 lung; 0.25 µM 5.78%

Cc1cc(O)c2c(c1)C(=O)c1cc(O)cc(O)c1C2=O
inactive: NCI-H23 lung; 10 µM unless noted 71% and 91.7% | NCI-H226 lung; 10 µM unless noted 84.8% and 90.8% | NCI-H322M lung; 10 µM unless noted 94.6% and 107% | HOP-62 NSCLC; 10 µM unless noted 97.9% and 78.1% | NCI-H460 lung; 10 µM unless noted 98% and 102% | NCI-H522 lung; 10 µM unless noted 61% and 78.8% | A549/ATCC NSCLC; 10 µM unless noted 77.5% and 81.1% | 786-0 renal; 10 µM unless noted 74.6% and 83.3% | COLO 205 colon; 10 µM unless noted 102% and 96.7%
-3.28% (active) and 20.5% (inactive): HOP-92 NSCLC; 10 µM unless noted

COC(=O)[C@H]1CCCN1C(=O)C1CCCN1C(=O)[C@@H](Cc1ccccc1)NC(=S)Nc1cc(C(F)(F)F)cc(C(F)(F)F)c1 (stereo partly drawn)
inactive: NCI-H23 lung; 10 µM unless noted 108% and 96.5% | NCI-H226 lung; 10 µM unless noted 105% and 87.6% | NCI-H322M lung; 10 µM unless noted 142% and 88.4% | HOP-62 NSCLC; 10 µM unless noted 105% and 97.9% | NCI-H460 lung; 10 µM unless noted 102% and 94.5% | HOP-92 NSCLC; 10 µM unless noted 111% and 84.9% | NCI-H522 lung; 10 µM unless noted 98.6% and 78.1% | A549/ATCC NSCLC; 10 µM unless noted 97.2% and 71.4% | 786-0 renal; 10 µM unless noted 105% and 99.2% | COLO 205 colon; 10 µM unless noted 121% and 91.4%

CC1=C[C@H]2c3c(c(O)c(O)c4oc5cc(O)cc(O)c5c(=O)c34)[C@H](c3cc(O)c(O)c4oc5cc(O)cc(O)c5c(=O)c34)[C@H]2C(C)(C)C1
active: NCI-H23 lung; 10 µM unless noted -5.6% and -52.4% | NCI-H226 lung; 10 µM unless noted 2.7% and -31.2% | HOP-62 NSCLC; 10 µM unless noted -16.2% | NCI-H460 lung; 10 µM unless noted -41.5% and -57.7% | HOP-92 NSCLC; 10 µM unless noted -8.6% and -43.8% | NCI-H522 lung; 10 µM unless noted -50.7% and -52.7% | A549/ATCC NSCLC; 10 µM unless noted -10% and -37.5% | 786-0 renal; 10 µM unless noted -18.9% and -42.3% | COLO 205 colon; 10 µM unless noted -44.6%
12.1% (inactive) and -11.1% (active): NCI-H322M lung; 10 µM unless noted
